# Shown are actives, neighbours in structure and some others; about 12% of the full set was active somewhere.
# G9a block = blocks human histone lysine methyltransferase G9a | Q96KQ7 | G9a H3K9 monomethylation, AlphaScreen, 2 h | Potency, µM (top dose mostly 102 µM), for inactives: top-dose activity, negative = inhibition, most hits filed as inhibitors | 350,000 tested, 8.8% active; also: % is scaled to controls: 0 for no effect and ±100 for the full control effect; nearly all actives have a fitted effect of over 75% in size
#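 Quantitative HTS format: methyltransferase activity on a biotin-tagged H3K9 peptide is measured by AlphaScreen, using a rabbit anti-monomethyl-H3K9 antibody with streptavidin donor and anti-IgG acceptor beads. Final levels are 20 nM enzyme, 500 nM peptide, 20 uM SAM; 2 h RT.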
# BAZ2B inh = BAZ2B (human) inhibition. Potency, µM (top dose mostly 114 µM), for the others: at the top dose activity change, negative = inhibition, hits mostly inhibitors. AlphaScreen BAZ2B-H3K14Ac peptide displacement. 360,000 tested, 4.4% active; also: % is scaled to controls: 0 for no effect and ±100 for the full control effect; nearly all actives have a fitted effect of over 60% in size
#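 BAZ2B (50 nM) with biotin-H3(5-23)K14Ac peptide (50 nM) in PBS pH 7.4, 0.01% Tween-20, preformed 30 min, then compound 30 min at room temperature; top concentration 110uM. AlphaScreen streptavidin donor/nickel chelate acceptor beads (10 ug/mL final), 20 min dark, signal read.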
# L3MBTL1 inh = L3MBTL1 (human) inhibition | Q9Y468 | AlphaScreen L3MBTL1–H3K9me1 peptide binding | Potency, µM (titrated, usually from 57.1 µM), for inactives: top-dose activity, negative = inhibition, actives largely listed as inhibitors | 230,000 tested, 0.66% active | AID 485360; also: % is scaled to controls: 0 for no effect and ±100 for the full control effect; nearly all actives have a fitted effect of over 60% in size
#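 Read-out is AlphaScreen signal from streptavidin donor and nickel chelate acceptor beads (10 ug/mL final each) bridging L3MBTL1 (50 nM) and biotinylated K9-monomethylated H3(1-15) peptide (75 nM), after 30 min compound exposure at room temperature.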
# Sfp PPTase inh = Sfp phosphopantetheinyl transferase inhibition; AID 1490; Q9F4F7; Potency, µM, inactives show largest response in the series, negative = inhibition, usual class: inhibitors; Biochemical Sfp PPTase activity, qHTS; 310,000 tested, 3.5% active;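 also: the enzyme is Sfp with the accession as filed and its product quenches rhodamine fluorescence; 0% = enzyme reaction without inhibitor and -100% = no enzyme wells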
#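 Reaction rates are the 30-min fluorescence difference (ex 525, em 598 nm) in wells containing 15 nM Sfp, 5 uM rhodamine-CoA and 12.5 uM BHQ-2-YbbR at pH 7.6 with 10 mM MgCl2.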
# HP1b binding inh = blocks HP1-beta chromodomain binding to methylated histone tails; P83916; AlphaScreen HP1-beta / biotin-H3K9me3 peptide binding; Potency, µM (highest dose often 114 µM), for the others: at the top dose activity change, negative = inhibition, most hits filed as inhibitors; 390,000 tested, 0.56% active; also: nearly all actives have a fitted effect of over 70% in size
#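 Compound inhibition of the preformed complex between 50 nM HP1-beta and 50 nM biotinylated H3K9me3 peptide was read by AlphaScreen. Buffer was PBS pH 7.4 with 0.01% Tween-20. Incubations ran 30 min at room temperature, with 10 ug/mL donor/acceptor beads.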
# JMJD2A Tudor = inhibitors of human JMJD2A Tudor domain; Potency, µM (titrated, usually from 114 µM), without a hit: top-dose activity change, negative = inhibition, most hits filed as inhibitors; 390,000 tested, 4.4% active; AlphaScreen JMJD2A-Tudor / H3K4me3 peptide binding; O75164; also: % is scaled to controls: 0 for no effect and ±100 for the full control effect; nearly all actives have a fitted effect of over 50% in size
# Target sequence (O75164 whole entry, looked up, the tested form may be a part): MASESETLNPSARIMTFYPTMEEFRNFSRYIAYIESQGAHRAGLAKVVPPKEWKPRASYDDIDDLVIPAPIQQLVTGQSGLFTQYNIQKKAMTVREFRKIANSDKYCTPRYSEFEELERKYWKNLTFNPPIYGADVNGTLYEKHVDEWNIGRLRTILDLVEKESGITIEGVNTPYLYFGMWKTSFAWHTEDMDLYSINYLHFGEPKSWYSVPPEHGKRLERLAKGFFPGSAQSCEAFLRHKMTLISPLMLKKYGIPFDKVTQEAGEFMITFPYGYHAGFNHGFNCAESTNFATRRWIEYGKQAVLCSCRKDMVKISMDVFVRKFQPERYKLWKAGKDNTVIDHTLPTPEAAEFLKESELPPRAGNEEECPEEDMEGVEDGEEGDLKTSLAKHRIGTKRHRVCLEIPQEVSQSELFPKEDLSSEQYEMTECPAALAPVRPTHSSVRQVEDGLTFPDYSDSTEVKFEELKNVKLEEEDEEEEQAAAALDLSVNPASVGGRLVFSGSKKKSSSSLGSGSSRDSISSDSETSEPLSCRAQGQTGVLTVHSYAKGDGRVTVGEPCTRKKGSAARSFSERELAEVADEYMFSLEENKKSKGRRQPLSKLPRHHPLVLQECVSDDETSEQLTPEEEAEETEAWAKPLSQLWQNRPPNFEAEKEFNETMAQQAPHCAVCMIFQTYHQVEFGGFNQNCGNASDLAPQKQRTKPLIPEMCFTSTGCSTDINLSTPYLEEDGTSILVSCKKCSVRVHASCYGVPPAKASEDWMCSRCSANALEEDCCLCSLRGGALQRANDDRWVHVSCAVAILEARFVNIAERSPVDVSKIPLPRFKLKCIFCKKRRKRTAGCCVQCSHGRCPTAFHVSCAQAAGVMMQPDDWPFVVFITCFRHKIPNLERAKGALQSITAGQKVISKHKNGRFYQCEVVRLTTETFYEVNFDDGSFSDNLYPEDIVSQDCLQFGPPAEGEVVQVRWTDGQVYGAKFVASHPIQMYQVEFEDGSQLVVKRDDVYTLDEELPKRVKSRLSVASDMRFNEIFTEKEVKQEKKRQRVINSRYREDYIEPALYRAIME
# The depositor's hits bear a star; ? = inconclusive; / = no result shown; [ ] = remark or other dose. Calls follow the shape of the dose curve; as a rule, active = well fitted curve in the direction sought with a large enough effect; inconclusive = small, poorly fitted or top-dose-only effect, or another doubt; inactive = no such curve, though single readings can be large; an effect the other way counts as inactive or inconclusive. Potency is read from the fitted curve at half-maximal effect.
SMILES,G9a block,BAZ2B inh,L3MBTL1 inh,Sfp PPTase inh,HP1b binding inh,JMJD2A Tudor
Clc1ccc(CNc2ncnc3nc[nH]c23)cc1,/,/,/,/,20.8%,-3.5%
COc1cccc(NC(=O)CN(C)C(=O)c2cccc(NS(=O)(=O)c3ccccc3)c2)c1,-4.1%[12.7 µM],11.3%,1.4%,/,23.1%,-8.8%
CCn1c(SCC(=O)N/N=C/c2ccccc2OCC(=O)O)nnc1-c1ccc(OC)cc1,-22.6%,56.2µM*,-14.2%,-1.9%,-6.9%,-17.6%
Oc1c(Cl)cc(Cl)cc1/C=N/c1nc(-c2ccc(Cl)cc2)cs1,?,-26.4%,-6.5%,22.6%,-6.1%,?
CCc1ccccc1NC(=O)CSc1ncc(S(=O)(=O)c2ccc(C(C)C)cc2)c(N)n1,-6.6%[59 µM],2.7%,/,/,17.7%,20µM*
Cc1ccc(-n2c(C)nc3ncnc(-c4ccccc4)c32)cc1,9.1%[59 µM],1.6%,0.3%,-1.4%,-1.3%,-6.2%
Cc1cc(C)c(OCC(=O)Nc2ccc(S(=O)(=O)N3CCCC3)cc2)c(C)c1,50.1µM*,9.2%,4.5%,/,29.8%,-13.8%
Cc1nn(-c2ccccc2)c2sc(C(=O)Nc3cccc(Cl)c3)cc12,-37.0%[59 µM],13.5%,/,/,43.2%,8.3%
CCOc1ccc2nc(NC(=S)N(C)C)sc2c1,1.58µM*,35.5µM*,/,39.8µM*,?,12.6µM*
COC(=O)c1ccn(-c2nc(-c3ccc(Cl)cc3)cc(C(F)(F)F)n2)n1,1.2%[59 µM],-9.0%,/,/,36.7%,3.4%
Cc1cc(C)n(-c2nnc(NCc3ccc(Cl)cc3)nn2)n1,-35.3%,?,?,14.3%,?,39.8µM*
CCc1cccc(-n2nnc(-c3nc(-c4cccs4)no3)c2N)c1,4.1%[59 µM],1.9%,/,/,43.8%,5.1%
O=C(Nc1cccc(Cl)c1)c1c(NC(=O)C(F)(F)F)sc2c1CCCC2,3.98µM*,50.1µM*,/,/,?,79.4µM*
CCN(CC)c1ccc(C(=O)NNC(=O)CCNC(=O)c2ccccc2)cc1,-6.2%[12.7 µM],10.6%,2.5%,/,32.2%,-8.3%
CCOC(=O)c1c(NC(=O)CCc2ccc(CC)o2)sc(C)c1C,28.2µM*,24.9%,18.0%,?,1.3%,-6.9%
O=C(CSc1nnc(-c2cc3ccccc3cc2O)n1Cc1ccco1)N1CCc2ccccc2C1,?,-24.8%,/,44.7µM*,22.6%,-28.6%
Cc1ccccc1NCC(=O)N/N=C/c1ccc([N+](=O)[O-])cc1,?,-8.0%,-3.0%,-6.8%,19.8%,-21.2%
CSc1ncc(CN2CCc3c([nH]c4ccccc34)C2c2cccc(O)c2)cn1 (stereo not drawn),/,39.8µM*,-1.9%,5.6%,-19.9%,?
CCCC(=O)Nc1ccc2c(c1)nc1n2CCOC1,?,5.2%,-0.8%,13.7%,29.9%,-6.7%
CC1=NN(c2ccccc2)C(=O)C1N=Nc1ccc(C)cc1 (stereo not drawn),?,?,/,8.6%,/,/
CCCCc1cc2c(cn1)C(=O)C(C)(OC(C)=O)C(=O)C2 (stereo not drawn),/,/,/,14.9%,/,/
Fc1ccc(C2c3[nH]c4ccccc4c3CCN2Cc2cccn2-c2ncccn2)cc1 (stereo not drawn),/,-0.2%,6.6%,3.0%,35.6%,-22.3%
COc1cccc(C2C(C(=O)Nc3ccccc3)=C(C)Nc3nnnn32)c1OC (stereo not drawn),8.8%[59 µM],0.6%,/,/,36.6%,-14.3%
Cc1ccc(N2CC3=C(C2=O)C(c2ccccc2)NC(=O)N3C)cc1 (stereo not drawn),0.6%[59 µM],1.6%,2.4%,5.2%,36.8%,-2.5%
CC(C)N(C)CCOC(=O)c1ccccc1Br,-2.4%[59 µM],2.3%,5.4%,25.3%,18.5%,50.1µM*
SMILES,G9a block,BAZ2B inh,L3MBTL1 inh,Sfp PPTase inh,HP1b binding inh,JMJD2A Tudor
CN(CCc1ccc(Cl)c(Cl)c1)CCN1CCCC1,43.4%[59 µM],/,/,?,/,/
CCOC(=O)CNC(=O)CSc1nc(-c2ccc(C)cc2)ns1,50.1µM*,-2.7%,2.5%,10.5%,53.0%,5.8%
CCCCNC(=S)Nc1ccc2nc(N3CCN(CC)CC3)cc(C)c2c1,?,?,/,-12.9%,12.2%,?
Cc1ccc(NCc2cccnc2)c(Br)c1,14.1µM*,79.4µM*,-16.0%,-25.8%,?,3.16µM*
CC(=O)N1CCc2cc(Br)cc(S(=O)(=O)NCc3ccccn3)c21,?,-31.3%,1.3%,3.9%,-7.5%,79.4µM*
COc1ccc([N+](=O)[O-])cc1C1NN=C(c2ccccc2O)S1 (stereo not drawn),?,-3.1%,-1.2%,13.7%,11.9%,?
COc1cc(NC(=O)Cn2ncc3c([nH]c4ccc(C)cc43)c2=O)cc(OC)c1OC,2.0%[59 µM],-1.8%[57.1 µM],/,/,24.0%,-13.3%
O=C(CCC1N=C2c3ccccc3N=C(SCc3ccc(F)cc3)N2C1=O)NCc1ccc(F)cc1 (stereo not drawn),0.3%[59 µM],0.3%,/,/,19.3%,-19.3%
Cc1cccc(C(=O)N2CCC(=O)N(C(COCc3cccc(Cl)c3)Cc3ccccc3)CC2)c1 (stereo not drawn),79.4µM*,-7.8%,-1.3%,1.3%,57.4%,-17.1%
COc1cccc(OC)c1C(=O)Nc1sc2c(c1C#N)CCC2,/,55.4%,24.0%,39.8µM*,28.3%,-20.7%
CC(=O)Nc1sc(N/N=C/c2ccccc2F)nc1-c1ccc(C)cc1,14.1µM*,-38.5%,-19.1%,-20.6%,-11.6%,?
O=C(O)Cn1cc(/C=C/[N+](=O)[O-])c2ccccc21,56.2µM*,-30.5%,-10.7%,-13.1%,-5.6%,-22.6%[57.1 µM]
COc1cccc(NC(=O)C2CCCN(c3nnc(-n4c(C)ccc4C)s3)C2)c1 (stereo not drawn),1.4%[59 µM],-7.7%,/,/,5.4%,-28.5%
CCOC(=O)c1c(C)oc2nc(C)nc(NCCCN3CCN(c4cccc(C)c4)C(C)C3)c12 (stereo not drawn),?,?,/,/,-1.7%,-24.9%
COc1ccc(-c2noc(-c3ccc(NCCc4ccccc4)c([N+](=O)[O-])c3)n2)cc1,?,6.8%,/,/,37.0%,0.0%
Cc1cc(Br)ccc1OCCCCN1CCCCC1,?,50.1µM*,-16.6%,44.7µM*,?,1.58µM*
Cc1ccccc1C(=O)Oc1cc(-c2ccc3c(c2)OCO3)cc(=O)c2c(C)oc(C)c12,14.1µM*,?,/,/,1.2%,-34.4%
CCOC(=O)N1CCN(C(=O)CCCCn2c(=S)[nH]c3ccsc3c2=O)CC1,31.6µM*,-32.5%,/,79.4µM*,20.3%,?
COc1cc(NC(=O)CSc2cc(=O)n(C)c3ccccc23)cc(OC)c1OC,-7.4%[59 µM],/,/,/,3.8%,-12.0%
C=CCNC(=O)c1cc([N+](=O)[O-])cc2c(=O)[nH]c(Nc3ccc(Cl)c(Cl)c3)nc12,/,/,/,28.5%,/,/
CC(OCCN1CCCC1)(c1ccc(F)cc1)c1ccc(F)cc1,8.3%[59 µM],-2.7%,-4.1%,4.4%,23.3%,89.1µM*

# Screens (PubChem BioAssay)
